Compound activity: PubChem, National Center for Advancing Translational Sciences (NCATS)
FUS suppressor – rescues growth of FUS-expressing yeast; S. cerevisiae FUS-expressing, growth rescue, OD600, 24 h; hit rate 0.24% among 390,000; Potency, µM (series often up to 76.6 µM), hits mostly activators; note: nearly all actives have a fitted effect of over 55% in size
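Toxicity suppression screen in FUS-yeast. Cells induced with 2% galactose, starting OD 0.005, treated 24hr at 30C with compounds at multiple final concentrations; growth by OD600.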
Mito fusion yeast – inhibitors of mitochondrial division or activators of mitochondrial fusion | hit rate 0.23% among 320,000 | S. cerevisiae fusion-defective mutant growth rescue, CellTiterGlo 48 h | AID 485298 | Potency, µM (titrated, usually from 46.1 µM), actives largely listed as activators; note: nearly all actives have a fitted effect of over 45% in size
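S. cerevisiae fusion-defective temperature-sensitive mutants (e.g. fzo1-1, mgm1-5) grown 48 h at 37C in YPEG (ethanol/glycerol non-fermentable) medium with 23 nl compound per well; growth rescue read as CellTiterGlo luminescence.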
TDP43 rescue – inhibitors of TDP-43 toxicity in yeast; TDP-43 expressing yeast growth rescue, BacTiter-Glo, 24 h; AID 652104; hit rate 1.8% among 410,000; Potency, µM (doses to about 46.1 µM), hits mostly activators; note: nearly all actives have a fitted effect of over 50% in size
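Yeast expressing TDP-43 (pregrown in raffinose, seeded at OD600=0.02 in galactose medium) exposed to compounds 24 hr at 30 deg C. Growth read by BacTiter-Glo luminescence; rescue of toxicity appears as increased signal.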
Abeta yeast res – compounds reversing amyloid beta toxicity in yeast; yeast expressing A-beta42, growth rescue, OD600, 48 h; response scale: 0% DMSO, 100% iron-clioquinol control; Potency, µM (series often up to 46.1 µM), actives largely listed as activators; hit rate 0.063% among 410,000; AID 1347071; note: nearly all actives have a fitted effect of over 55% in size
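Growth rescue measured by 600 nm absorbance after 48 h yeast culture at 30 C with compound. Values normalized between DMSO and an equimolar ferric chloride plus clioquinol control.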
aSyn rescue – inhibitors of alpha-synuclein toxicity in yeast; Yeast expressing alpha-synuclein, growth rescue, BacTiter-Glo, 24 h; Potency, µM (series often up to 46.1 µM), usual class: activators; hit rate 0.14% among 370,000; AID 652106; note: nearly all actives have a fitted effect of over 65% in size
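Readout is rescue of growth in alpha-synuclein-expressing yeast, so inhibitors of toxicity appear as activators. Growth after 24 hr at 30 deg C in galactose medium is quantified by luminescence.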
A number is an active result; 0 = inactive; ? = inconclusive; - = not tested or not shown. In the library only some 2.2% were active in any assay of this set; here they are far more common. Calls come from the whole dose curve; as a rule, active = well fitted curve in the direction sought with a large enough effect; inconclusive = small, poorly fitted or top-dose-only effect, or another doubt; inactive = no such curve, though single readings can be large; an effect the other way counts as inactive or inconclusive.

SMILES | FUS suppressor | Mito fusion yeast | TDP43 rescue | Abeta yeast res | aSyn rescue
CC1=C(c2ccc(C)cc2)[N+](=O)C(C)(C)N1[O-] | 0 | 0 | 0 | 0 | 0
CCc1ccc(N(CC)C(=O)Cc2c(C(=O)O)n(C)c3ccccc23)cc1 | 0 | 0 | 28µM | 0 | 0
CCOc1ccc(NC(=O)CN(c2cccc(C(F)(F)F)c2)S(C)(=O)=O)cc1 | 0 | 0 | 12.6µM | 0 | 0
C=CCN1C(=O)[C@@H](CC(=O)NCc2cccs2)[C@]2(C(=O)OC)CCCCC=C12 | 0 | - | - | - | -
CCn1c(=O)n(CC(=O)N2CCCC2)c(=O)c2ccccc21 | 0 | - | - | - | -
COC(=O)c1ccc(NC(=O)CSc2nc(=O)n3cccc(C)c3n2)cc1 | 0 | 0 | 0 | 0 | 0
Cc1nc(N2CCc3ccccc3C2)[nH]c(=O)c1Cc1ccccc1 | 0 | 0 | 0 | 0 | 0
Cc1ccc(S(=O)(=O)Nc2cccc3cccnc23)c([N+](=O)[O-])c1 | 0 | 0 | 7.9µM | 0 | 18µM
CC(C)(C)c1ccc(C(=O)O/N=C(\N)c2ccccn2)cc1 | 0 | 0 | ? | 0 | 0
Cc1cccc(/C(N)=N/OC(=O)c2cccc3ccccc23)c1 | - | 0 | - | - | -
Cc1cc(Nc2cccc(C(F)(F)F)c2)nc2ccc(NC(=O)c3cccc(Cl)c3)cc12 | ? | - | 18µM | ? | -
S=C(Nc1ccccc1Oc1ccccc1)Nc1cccc(Cl)c1Cl | - | ? | 22µM | 0 | 0
CC(C)(C)c1ccc(C(=O)N2CCNCC2)cc1 | 0 | 0 | 0 | 0 | 0
COc1ccc(N(C(=O)Cn2nnc(-c3ccc(F)cc3)n2)C(C)C(=O)NC2CCCC2)cc1 (stereo not drawn) | ? | 0 | 0 | 0 | 0
O=c1oc2ccccc2c(NC2CCCCC2)c1NS(=O)(=O)c1ccc(Br)cc1 | 0 | 0 | 0 | 0 | 0
CC(C)(C)c1ccc(-c2nc3n(c(=O)c2C#N)CCS3)cc1 | 0 | 0 | 20µM | 0 | 0
CC1C(=O)N(Cc2cn(CCC3OCCO3)nn2)CCS(=O)(=O)N1Cc1ccc(-c2ccc(Cl)cc2)cc1 (stereo not drawn) | ? | - | 28µM | 0 | 0
O=C(O)c1ccc(N/N=C/C=C/c2ccccc2)cc1 | 0 | 0 | 3.55µM | 0 | 0
S=C(Nc1ccc(Cl)cc1Cl)Nc1ccccc1Oc1ccccc1 | 0 | 0 | 0 | 0 | 0
CCC(C)(C)c1ccc(Oc2ccc(N)cc2)cc1 | 0 | 0 | ? | 0 | ?
Fc1ccc(Br)cc1SCCc1ccncc1 | 0 | 0 | 11µM | 0 | 0
COc1ccc(Nc2ncnc3scc(-c4ccc(F)cc4)c23)cc1 | 0 | - | 0 | 0 | -
COc1ccc(-c2nc(CCNC(=O)c3cccs3)cs2)cc1 | 0 | 0 | ? | 0 | 0
Fc1ccccc1-c1nc(NCC2CC2)nc2ccsc12 | 0 | - | 22.4µM | 0 | 0
Cc1ccc(-c2csc(N/N=C/c3ccco3)n2)cc1 | ? | 0 | 0 | 0 | 0
SMILES | FUS suppressor | Mito fusion yeast | TDP43 rescue | Abeta yeast res | aSyn rescue
Cc1ccc(N=Nc2ccc(O)c3ncccc23)cc1C | 0 | 0 | 28.2µM | 0 | ?
CCS(=O)(=O)NCCc1sc2nc(-c3ccc(OC)cc3)nn2c1C | 0 | - | 0 | 0 | -
COc1ccccc1NC(=O)CSc1nccc(-c2ccco2)n1 | 0 | 0 | 16µM | 0 | 0
COc1ccc(-c2nc3sc(CCNS(=O)(=O)c4c(C)cc(C)cc4C)c(C)n3n2)cc1 | 0 | - | 35.5µM | ? | -
CCn1c(-c2cc(-c3ccc(OC(C)C)cc3)nc3ccccc23)n[nH]c1=S | 35µM | ? | ? | 0 | 0
CCOC(=O)c1ccccc1NC(=O)Cn1c(=O)n(CCC(=O)N2CCc3ccccc3C2)c(=O)c2ccccc21 | ? | - | 35µM | 0 | -
Cc1cccc(C(=O)O/N=C(\N)c2ccccn2)c1 | 0 | 0 | 13µM | 0 | 0
COC(=O)[C@]12C[C@H](CC(=O)N3CCOCC3)C(=O)N(CCc3ccc(OC)c(OC)c3)C1=C[C@H](C1CCCC1)O[C@@H]2C | 0 | - | - | - | -
CCOC(=O)c1cccc(NC(=O)CCSCCc2ccccn2)c1 | 0 | - | 0 | 0 | -
Cc1ccc(-n2ncc3c(NC4CCCCCC4)ncnc32)cc1 | 0 | - | ? | 0 | -
CCN(CC)C(=O)CC[C@@H]1CC[C@]2(CCCN(C(=O)c3cccnc3)C2)O1 | 0 | - | - | - | -
CC(C)N(C(=O)[C@H]1CC(CC(=O)NCC23CC4CC(CC(C4)C2)C3)C(=O)N2CCc3c([nH]c4ccccc34)[C@]12C)C(C)C (stereo partly drawn) | 0 | - | 22µM | 0 | ?
Cc1csc(NC(=O)c2ccc(COc3ccccc3F)o2)n1 | 0 | - | - | - | -
Cn1nc(C(=O)NCc2ccc(F)cc2)c2c1-c1ccccc1SC2 | 0 | - | 17.8µM | 0 | -
COC(=O)Cc1ccc2sc(-c3ccccc3)nc2c1 | - | 0 | 0 | 0 | 0
CSCc1cc(N2CCOCC2)nc(SCc2ccc(Cl)c(Cl)c2)n1 | 0 | 0 | ? | 0 | 0
COC(=O)Cn1c(=O)c2c(nc3n2CCCN3Cc2ccccc2)n(C)c1=O | 0 | 6.31µM | 0 | 0 | 0
CCOC(=O)c1ccc(NC(=O)C2CCCN(c3cnccn3)C2)cc1 (stereo not drawn) | 0 | ? | 20µM | 0 | ?
COC(=O)c1ccccc1NC(=O)c1ccc(=O)n(Cc2cccc(C)c2)c1 | 0 | - | 32µM | 0 | 0
CCOC(=O)c1noc2ncn(Cc3ccc([N+](=O)[O-])cc3)c(=O)c12 | 0 | - | 20µM | 0 | -
CCCCNC(=O)C[C@H]1C[C@@]2(C(=O)OC)C(=C[C@H](C3CCCC3)O[C@@H]2C)N(Cc2cccc3ccccc23)C1=O | 12.6µM | - | - | - | -
Cc1ccc(-c2nc3ncccn3c2NC(=O)Nc2ccc(F)cc2)cc1 | 0 | - | - | - | -
Cc1cc(C(=O)OCCN2C(=O)c3ccccc3C2=O)c2ccccc2n1 | 16µM | 0 | ? | 0 | ?
O=C(Cc1cccc(C(F)(F)F)c1)OCN1C(=O)c2ccccc2C1=O | 0 | 0 | 35µM | 0 | 0
CC(C)(C)OC(=O)NCc1ccc(NC(=O)c2nc[nH]c2C(=O)NCCN(CCNC(=O)c2[nH]cnc2C(=O)Nc2ccc(CNC(=O)OC(C)(C)C)cc2)CCNC(=O)c2[nH]cnc2C(=O)Nc2ccc(CNC(=O)OC(C)(C)C)cc2)cc1 | 8.9µM | - | 0 | 0 | 0
SMILES | FUS suppressor | Mito fusion yeast | TDP43 rescue | Abeta yeast res | aSyn rescue
Clc1ccc(-c2n[nH]c3c2CCC3)cc1Cl | 0 | 0 | 20µM | 0 | 0
CC1CCN(c2nc3ccc(C(=O)NCCc4ccc(S(N)(=O)=O)cc4)cc3s2)CC1 | 0 | - | 0 | 0 | -
O=C(CN1CCCN(Cc2ccccc2F)S1(=O)=O)Nc1ccc(F)c(Cl)c1 | 0 | - | 11µM | ? | -
Cc1cc(=O)n(CC(=O)Nc2ccc(Cl)c(Cl)c2)c(-n2nc(C)cc2C)n1 | ? | - | 13µM | 0 | -
COc1ccc(S(=O)(=O)Nc2cccc3c2O[C@H](CN(C)S(=O)(=O)c2ccc(F)cc2)[C@H](C)CN([C@H](C)CO)C3=O)cc1 | ? | - | 0 | 0 | 0
CCC(C)NC(=O)C1=CC(c2ccc3c(c2)OCO3)=NS(=O)(=O)N1C (stereo not drawn) | 0 | - | 0 | 0 | -
